According to PubChem BioAssay (NCI):
Where “and” joins values, the source holds several entries; their conditions need not be identical. Identical values can stand only once. About 79,000 compounds went through this panel and 15% of them were active in at least one assay; those are over-represented in the sample as a whole. Some structures have more than one record in an assay (separate samples or runs), and their calls can disagree. Calls of active or inactive are those of the source. No stated cut-off is given here; in the data, active means growth inhibition above about 70%; inactive means the rest.

Assays:
[1] = NCI Yeast Anticancer Drug Screen. Data for the rad50 strain (AID 155);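 further: 0% = growth of vehicle-only cultures of the same strain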; settings: S. cerevisiae rad50 strain growth inhibition; at 50.0 µM; stronger effect = higher value
Outline: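 Relative growth inhibition (compound vs vehicle) was measured in yeast with a defined repair-gene alteration.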

[2] = NCI Yeast Anticancer Drug Screen. Data for the mec2-1 strain (AID 157); settings: S. cerevisiae mec2-1 strain, at 50.0 µM, stronger effect = higher value
Outline: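 Strain: mec2-1 (DNA repair/cell cycle alteration). Compound exposure, then growth measured; inhibition expressed relative to vehicle.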

[3] = NCI Yeast Anticancer Drug Screen. Data for the sgs1 mgt1 strain (AID 161);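 further: 0% = growth of cultures given vehicle only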; settings: S. cerevisiae sgs1 mgt1 strain, at 50.0 µM, stronger effect = higher value
Outline: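 Genetically altered yeast, compound exposure, growth inhibition relative to vehicle.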

[4] = NCI Yeast Anticancer Drug Screen. Data for the cln2 rad14 strain (AID 165);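 further: 0% = growth equal to vehicle treated cultures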; settings: S. cerevisiae cln2 rad14 strain, at 50.0 µM, stronger effect = higher value
Outline: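 Compounds are applied to the cln2 rad14 yeast strain, and growth is then compared with that of vehicle-treated cultures to give inhibition.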

[5] = NCI Yeast Anticancer Drug Screen. Data for the bub3 strain (AID 167); settings: S. cerevisiae bub3 mutant strain, at 50.0 µM, stronger effect = higher value
Outline: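 Screening used yeast with an engineered genetic alteration affecting cell cycle control. Compound-exposed cultures were compared with vehicle cultures, and reduced growth was taken as inhibition.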

[6] = NCI Yeast Anticancer Drug Screen. Data for the mlh1 rad18 strain (AID 175); settings: S. cerevisiae mlh1 rad18 strain growth inhibition; at 50.0 µM; stronger effect = higher value
Outline: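 Read-out is yeast growth inhibition, calculated against vehicle-only controls. The compound was applied to a strain engineered with DNA damage repair alterations.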

Measured: growth inhibition

O=C(CCl)OCCC1CCCCC1
inactive: [1] 9.3% and -7.6% | [2] -16.7% and -17.1% | [3] 5.15% and -10.8% | [4] -8.7% and -29.4% | [5] 5.6% and 6.1% | [6] 1.4% and -16.4%

COc1cc2c(cc1OC)C(=O)C1COC(=O)C1C2 (configuration not stated)
inactive: [1] -17% and 0.6% | [2] -18.8% and -11.5% | [3] -8.7% and 14.8% | [4] -11.9% and 5.05% | [5] -6.2% and -4.85% | [6] 0.55% and 12.2%

NC(=S)N/N=C/c1ccc([N+](=O)[O-])cc1
inactive: [1] 40.4% and 11.5% | [2] 29.7% and 13.2% | [3] 29.2% and 4.5% | [4] 24.1% and 20.6% | [5] 5.7% and 3.7% | [6] 30.9% and 5.95%

O=[N+]([O-])C(CO)(CO)CO
inactive: [1] -11.3% and 11.1% | [2] -6.25% and 1.95% | [3] -6% and 6.85% | [4] -22.4% and 3.45% | [5] -2.55% and 2.6% | [6] -7.2% and 2.65%

Nc1c(O)nc[nH]c1=O
inactive: [1] 3.5% and -8.25% | [2] -5.15% and -3.15% | [3] -9% and -8.55% | [4] -1.55% and -39.1% | [5] 4.8% and -10.2% | [6] -16.6% and -8.95%

CCCCc1c(C#N)c(=O)n2c(N)c(C(=O)OCC)cnc2c1SC
inactive: [1] -8.45% and 11.1% | [2] -3.4% and 14.9% | [3] 8.3% and -12.1% | [4] -7.6% and -34% | [5] 5.65% and -7.9% | [6] 9.15% and -5.05%

O=C(O)C1CCCCC1
inactive: [1] -5.9% and -10.2% | [2] -22.6% and -8.45% | [3] -13.7% and 22.7% | [4] 5.95% and -13.2% | [5] 2.15% and 2.55% | [6] 8.3% and 17.1%

CC(=O)OCC1OC(n2cnc3c(N)ncnc32)C(OC(C)=O)C1OC(C)=O (configuration not stated)
inactive: [1] 3.05% and 8.1% | [2] -8.9% and -3.3% | [3] 18.8% and 0.2% | [4] 14.2% and 11.4% | [5] 5.3% and -0.8% | [6] 18.1% and -0.25%

CC(=O)OCC1OC(n2c(C)c(C)cc(C#N)c2=S)C(OC(C)=O)C(OC(C)=O)C1OC(C)=O (configuration not stated)
inactive: [1] -18.1% and 18.2% | [2] -10.2% and -13.2% | [3] -4.8% and -4.05% | [4] -23.4% and 18.9% | [5] -2.2% and 18.7% | [6] 4.3% and 14.9%

CCOC(=O)C1CN(C)CC(c2ccccc2)C1=O (configuration not stated)
inactive: [1] 12.3% and -8.7% | [2] 14.9% and 1% | [3] 16.1% and -3.5% | [4] -10.4% and -25.1% | [5] 9.25% and -4.45% | [6] 11.1% and 5.6%

C/C=C/C=C/c1cc2cc3c(c(O)c2c(=O)[nH]1)C1(CC3)C(O)=c2c(=O)c3c(=O)cc(OC)c(=O)c=3c(=O)c2=C1O (configuration not stated)
81.8% (active) and 60% (inactive): [4]
active: [1] 86.8% and 80.7% | [2] 89.8% and 74.3% | [3] 88.7% and 75.2% | [5] 83% and 80.5% | [6] 78.6%

CCCN=C(N)C(N)=NCCC (tested in a mixture with another compound)
inactive: [1] 0.4% and 6.5% | [2] -3.95% and 7.35% | [3] 9% and 26.4% | [4] -21.4% and 7.55% | [5] 12.6% and 3.75% | [6] 6.65% and 10%

CN1C(=O)N/C(=C\c2ccc(S(=O)(=O)N/N=C\C(O)C(O)C(O)C(O)CO)cc2)C1=O (configuration not stated)
inactive: [1] 2.65% and 7.85% | [2] 8.3% and 22.2% | [3] 17.9% and -4.2% | [4] 7.65% and 3.75% | [5] -19.1% and -1% | [6] 15.3% and 41.5%

C[S+](C)C
inactive: [1] -5.65% and -0.05% | [2] -7.25% and -2.1% | [3] -2.9% and -2% | [4] 9.1% and -10% | [5] 4.4% and -7.1% | [6] -18.4% and 12.5%

O=C(O)c1cc(N=Nc2ccc([N+](=O)[O-])cc2)ccc1O
inactive: [1] 51.1% and 26.6% | [2] -34% and 8.2% | [3] -13.7% and 12.2% | [4] 10.2% and -34.8% | [5] 9.75% and 27.4% | [6] 18.2% and 49%

NC(C(=O)O)C(CC(=O)O)C(=O)O (configuration not stated)
inactive: [1] 1.8% and 9.2% | [2] -2.1% and 11.2% | [3] -1.95% and -2.75% | [4] -57% and -40% | [5] -10.9% and -0.05% | [6] 16.4% and 9.75%

CCOC(=O)C(=Cc1ccco1)C(=O)OCC
inactive: [1] 38.5% and 10.2% | [2] 37.1% and -24.6% | [3] 7.75% and -0.5% | [4] 23.8% and 8.8% | [5] -4.65% and -9.25% | [6] 19.8% and -19.1%

COC1OCCC(n2c(C)cc3c(N)ncnc32)C1O (configuration not stated)
inactive: [1] -7.3% and 1.55% | [2] -19.2% and -8.6% | [3] -28.6% and -11.8% | [4] -4.15% and -1.7% | [5] -22.1% and -20.6% | [6] -29.2% and 2.05%

CC(=O)Nc1ccc(-c2ccc(NC(C)=O)cc2)cc1
inactive: [1] -24.2% and -15.2% | [2] -41.9% and -24.6% | [3] -26.9% and -0.95% | [4] -182% and -42.9% | [5] -24.4% and -1.45% | [6] -10.1% and -21.2%

O=[N+]([O-])c1ccc(S(=O)(=O)Cl)cc1
inactive: [1] 53.2% and 20.5% | [2] -3.75% and 6.75% | [3] 30.9% and 44.5% | [4] 35.8% and 23.1% | [5] 28.1% and 6.15% | [6] 52% and 52.5%

CN(/N=C/c1ccccc1)C(=N)N
inactive: [1] -3.6% and 5.4% | [2] -5.4% and 4.15% | [3] -10.2% and 13.2% | [4] -40.6% and 11.2% | [5] -12.8% and -5.6% | [6] -2.3% and 2.05%

COc1ccc(C2c3cc(OC)c(OC)cc3CC(C(=O)O)C2C(=O)N(C)C)cc1OC (configuration not stated)
inactive: [1] -2.05% and -30.2% | [2] 8% and -4.6% | [3] 35.3% and -0.15% | [4] 26.6% and 10.1% | [5] 4.7% and -4% | [6] 13.1% and 1.9%
